# Only some compounds are listed: those with a hit (about 2.1% of all), similar ones and a draw of the others.
# Giardia killer: kills Giardia lamblia. Giardia lamblia trophozoite viability. activity change, % at 7.66 µM, hits read low. 0.15% of 340,000 active. AID 540267; in the data active = activity change below about -80%; inconclusive = between about -30% and that limit;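 also: parasites exposed to compound for two days anaerobically before the ATP read; % is scaled to controls: 0 for no effect and ±100 for the full control effect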
#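 Anaerobic 48 hrs incubation at 37 deg C of 100 trophozoites/well with test compounds; ATPLite 1-Step luminescence, 15-30 min RT, reports cellular ATP as viability.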
# p53 reactivation: restores transcriptional activity of mutant p53; H1299 p53-A138V BP100-luciferase reporter, luminescence, 24 h; Potency, µM (titrated, usually from 92.2 µM), for the others: at the top dose activity change, positive = activation, actives largely listed as activators; 0.063% of 320,000 active; also: potency is read from the fitted curve at half-maximal effect; % of control where 0% means no effect; nearly all actives have a fitted effect of over 45% in size
#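 p53-null H1299 cells stably carrying temperature-sensitive p53-A138V and a BP100-luciferase reporter were pinned with compounds (4-point, 1:5 series) and held 24 hrs at 37 deg C. Luminescence was read 10 min after detection reagent.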
# uPA generation: inhibitors of cell surface uPA generation; Potency, µM (series often up to 38.3 µM), for inactives: at the highest dose activity change, negative = inhibition, most hits filed as inhibitors; cell surface uPA generation assay, qHTS; 0.31% of 330,000 active; AID 540303; active = well fitted inhibition curve with a large enough effect; inconclusive = small, poorly fitted or top-dose-only effect; inactive = no such curve, though single readings can be large or run the other way; tested in mouse RAW 264.7 cells; also: potency is read from the fitted curve at half-maximal effect; % is scaled to controls: 0 for no effect and ±100 for the full control effect; nearly all actives have a fitted effect of over 55% in size
# B2AR arrestin: beta2AR (human) beta-arrestin recruitment activity | P07550 | 0.02% of 330,000 active | beta-arrestin recruitment to beta2AR, cell-based reporter | Potency, µM (doses to about 46.1 µM), for inactives: at the highest dose activation, actives largely listed as activators;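 also: potency is read from the fitted curve at half-maximal effect; 0% = DMSO controls and full agonism = EC100 isoproterenol or metaproterenol; nearly all actives have a fitted effect of over 65% in size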
# Target sequence (P07550 whole entry, looked up): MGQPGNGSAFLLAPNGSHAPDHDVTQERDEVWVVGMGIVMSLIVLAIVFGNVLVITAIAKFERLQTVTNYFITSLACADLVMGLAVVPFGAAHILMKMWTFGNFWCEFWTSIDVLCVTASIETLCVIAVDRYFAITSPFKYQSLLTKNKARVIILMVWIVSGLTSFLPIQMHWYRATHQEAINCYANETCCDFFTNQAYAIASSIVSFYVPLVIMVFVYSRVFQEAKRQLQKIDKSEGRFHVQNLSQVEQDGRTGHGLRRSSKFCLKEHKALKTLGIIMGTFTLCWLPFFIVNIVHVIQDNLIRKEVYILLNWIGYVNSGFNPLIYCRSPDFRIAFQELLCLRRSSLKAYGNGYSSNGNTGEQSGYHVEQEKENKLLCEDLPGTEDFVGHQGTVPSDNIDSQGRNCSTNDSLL
# Mito fusion yeast: blocks mitochondrial division or promotes mitochondrial fusion. Potency, µM (titrated, usually from 46.1 µM), for inactives: at the highest dose growth rescue (activation), actives largely listed as activators. S. cerevisiae fusion-defective mutant growth rescue, CellTiterGlo 48 h. 0.23% of 320,000 active; also: potency is read from the fitted curve at half-maximal effect; % of control where 0% means no effect; nearly all actives have a fitted effect of over 45% in size
#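 S. cerevisiae fusion-defective temperature-sensitive mutants (e.g. fzo1-1, mgm1-5) grown 48 h at 37C in YPEG (ethanol/glycerol non-fermentable) medium with 23 nl compound per well; growth rescue read as CellTiterGlo luminescence.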
# ClpP mod: qHTS Assay for Activators of ClpP; ATP-dependent Clp protease proteolytic subunit (Bacillus subtilis (strain 168)), P80244; purified B. subtilis ClpP, FRET peptide cleavage, 20 min; Potency, µM (titrated, usually from 57.5 µM), without a hit: top-dose activity change, negative = active; 1.9% of 340,000 active; AID 651965, 2013; active = well fitted falling curve with a large enough effect; inconclusive = small, poorly fitted or top-dose-only effect; inactive = no such curve, though single readings can be large or run the other way; also: potency is read from the fitted curve at half-maximal effect; the source files actives as falling curves though it sought activators and does not explain the sign; nearly all actives have a fitted effect of over 65% in size
# Target sequence (P80244 whole entry, looked up): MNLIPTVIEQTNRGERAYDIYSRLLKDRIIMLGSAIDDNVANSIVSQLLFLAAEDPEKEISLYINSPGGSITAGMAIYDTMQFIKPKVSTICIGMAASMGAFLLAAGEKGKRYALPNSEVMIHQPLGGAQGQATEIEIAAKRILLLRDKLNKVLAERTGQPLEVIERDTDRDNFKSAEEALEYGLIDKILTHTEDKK
#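 ClpP 10 microg/mL final, pH 8 Tris/KCl buffer with BSA, glycerol, Tween-20; compound pinned in; FRET-FV substrate; RT 20 min; Ex320/Em430; ΔFRET vs ADEP 5.8 microM, DMSO, no enzyme.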
# * marks the source's active call; other numbers are inactive results; ? = inconclusive; / = no result given; ! = a repeat was not active. Unless noted, calls follow the shape of the dose curve; as a rule, active = well fitted curve in the direction sought with a large enough effect; inconclusive = small, poorly fitted or top-dose-only effect, or another doubt; inactive = no such curve, though single readings can be large; an effect the other way counts as inactive or inconclusive.
SMILES,Giardia killer,p53 reactivation,uPA generation,B2AR arrestin,Mito fusion yeast,ClpP mod
COc1cc(-c2coc3c(C(=O)NCc4ccc(C(F)(F)F)cc4)cccc23)ccc1O,/,/,/,/,/,-26.4%
NS(=O)(=O)c1ccc(NC(=O)c2cnn3c2NC(=C2CC2)C=C3C(F)F)cc1,/,/,/,/,/,-1.0%
CCc1ccccc1Oc1nc(NCCOC)nc2cc(-c3ccccc3)sc12,/,/,/,/,/,22.4µM*
COc1ccc(CCNC(=O)CN(c2ccccc2)S(=O)(=O)N(C)C)cc1OC,/,/,/,/,/,-1.9%
CNc1oc(-c2cccc3ccccc23)nc1C#N,-4.9,13.5%,-0.2%,-0.4%,1.4%,15.8µM*
COc1ccc(OC)c(Nc2ncnc3c2cnn3-c2cccc(C)c2)c1,3.2,18.8%,?,0.0%,15.8µM*,?
O=C(Nc1ccc(Cl)c(S(=O)(=O)N2CCCCC2)c1)C1=COCCO1,1.3,3.4%,5.6%,0.0%,17.4%,14.1µM*
CN(Cc1cnc2nc(N)nc(N)c2n1)c1ccc(C(=O)NC(CCC(=O)O)C(=O)O)cc1 (centres undefined),-5.9,/,-11.0%,/,/,15.8µM*
CN(Cc1cnc2nc(N)nc(N)c2n1)c1ccc(C(=O)NC(CCC(=O)O)C(=O)O)cc1C(F)(F)F (centres undefined),-3.6,/,-10.1%,/,/,?
Cc1ccc(/C(=N\O)c2oc3c(C)c4oc(=O)cc(C)c4cc3c2C)cc1,-21.2,13.8%,-4.3%,2.7%,7.08µM*,25.1µM*
CN=Cc1c(NC)nc2c(C)cccn2c1=O,-1.2,-5.5%,0.0%,0.0%,4.5%,39.8µM*
CCOCCOC(=O)c1[nH]c2c(c1C)C(=O)CC(c1ccc(N(C)C)cc1)C2 (centres undefined),35.4,-1.4%,12.6µM*,0.1%,4.2%,-2.9%
O=C(CNc1cccc([N+](=O)[O-])c1)N/N=C/c1ccc([N+](=O)[O-])o1,-107.2*,1.5%,-17.1%,-0.1%,1.1%,/
Cc1ccc(NC(=O)C(=O)NCC(c2cccnc2)N2CCN(Cc3ccccc3)CC2)cc1C (centres undefined),/,/,/,/,/,-2.4%
CCOC(=O)N1CCN(Cc2c(O)ccc3ccccc23)CC1,-20.7,0.3%,3.4%,-0.7%,0.1%,/
Cc1ccc(/C=C2\CC(C)CC3=C2NC(=S)NC3c2ccc(C)cc2)cc1 (centres undefined),-6.2,-1.7%,1.7%,0.3%,2.1%,/
Cc1c(C(=O)N/N=C/c2ccc(N(C)C)cc2)[nH]c2ccc(Cl)cc12,1.5,0.5%,-12.5%,-0.1%,-4.3%,31.6µM*
CN1C(=O)c2ccc(NC(=O)CSc3ccccc3)cc2C1=O,1.9,16.8%,-10.3%,-0.1%,-6.3%,0.9%
O=c1c(S(=O)(=O)c2ccccc2)cn(Cc2ccc(F)cc2)c2cc(N3CCCCC3)c(F)cc12,/,/,/,/,/,-17.0%
Cc1ccc(CNC(=O)C2CCN(c3nc4ccccc4n(C)c3=O)CC2)cc1,/,/,/,/,/,-5.3%
COc1cc2c(cc1OC)C(c1cc3cc(OC)c(OC)cc3[nH]c1=O)N(C(=O)C1CC1)CC2 (centres undefined),-11.8,1.1%,/,0.0%,-4.4%,28.2µM*
Cc1oc2c(CN(C)C)c(O)ccc2c(=O)c1-c1cscn1,-2.5,3.7%,1.3%,0.2%,2.4%,25.1µM*
Cc1ccccc1NC(=O)CSc1nc2c(oc3ccccc32)c(=O)n1Cc1ccco1,/,/,/,/,/,-5.6%
COc1ccc(Oc2coc3cc(OC(=O)/C=C/c4ccccc4)ccc3c2=O)cc1,-11.5,-7.1%,0.2%,0.3%,2.4%,25.1µM*
CCNc1nc(C#N)nc(NCC)n1,-13.7,/,/,/,/,-9.4%
SMILES,Giardia killer,p53 reactivation,uPA generation,B2AR arrestin,Mito fusion yeast,ClpP mod
CCN(CC)c1ccc(C(=O)OCc2cc(=O)oc3cc(O)ccc23)cc1,3.4,2.1%,1.6%,-0.5%,4.0%,31.6µM*
Cc1cccc(OCCn2c(-c3ccco3)nc3ccccc32)c1,-1.2,3.4%,-5.3%,-0.8%,-5.6%,25.1µM*
C=C1CC2C(=O)N(Cc3cc(OC)ccc3OC)C(C(=O)OCC)C1N2C (centres undefined),21.2,/,/,/,/,/
CCc1cccc(NC(=O)c2cc3c(=O)n(Cc4ccc(OC)cc4)ccc3nc2C)c1,/,/,/,/,/,-10.2%
Oc1cccc(-c2nnc(-c3cccc(O)c3)nn2)c1,-80.5*,/,-8.3%,/,/,0.6%
COc1cccc(CN2CCCC(C(=O)Nc3ccc(-c4cscn4)cc3)C2)c1 (centres undefined),5.0,-9.4%,7.08µM*,0.9%,0.0%,-3.7%
CCc1ccc2nc(NC(=O)CCCc3cccs3)sc2c1,-3.8,18.2%,-2.9%,-0.4%,-5.3%,12.6µM*
O=C1[C@@H]2Cc3c([nH]c4ccccc34)C(c3cccc([N+](=O)[O-])c3)N2C(=O)CN1CCCO (some centres undefined),-8.6,-2.9%,-11.5%,-0.4%,0.5%,-0.5%
O=C(O)c1cc([N+](=O)[O-])ccc1NCCCc1ccccc1,19.2,/,-2.2%,/,8.2µM*,-2.0%
CC1(C)Cc2cccc(OCC(=O)OCC(=O)Nc3ccccc3)c2O1,1.1,3.6%,16.0%,-0.3%,-1.3%,-2.0%
COc1cccc(-n2cc(C(=O)Nc3ccccc3C(N)=O)c3ccccc3c2=O)c1,/,/,/,/,/,-5.5%
CC(=O)c1ccc(N=Nc2c(C)[nH][nH]c2=O)cc1,-3.2,/,-4.1%,/,/,/
CC(=O)Nc1ccc(CCNC(=O)c2ccc3ccccc3c2O)cc1,-13.7,/,2.6%,/,/,25.1µM*
CCC(Nc1ccc(-c2nc(-c3ccco3)no2)cc1[N+](=O)[O-])c1ccccc1 (centres undefined),/,/,/,/,/,-2.7%
COc1cccc(-c2nc(N3CCCCC3C)c3ccccc3n2)c1O (centres undefined),7.0,0.6%,-12.6%,0.4%,12.6µM*,-0.3%
O=C(O)CCc1ccc(-c2ccc(Br)cc2)n1Cc1ccco1,10.7,0.6%,-6.5%,0.1%,10.3%,-9.4%
Cc1c(C(=O)N(C)C)sc2c1c(=O)n(-c1ccc(Cl)c(Cl)c1)c(=O)n2CC(=O)Nc1ccc(Br)cc1F,1.1,/,/,/,/,/
N#Cc1c2c(c(NCCCN3CCOCC3)n3c1nc1ccccc13)CCC2,-3.5,-12.1%,9.7%,-0.5%,-1.5%,31.6µM*
Cc1cccc(-c2nc3c4ccccc4nc(N4CCN(c5ccccc5F)CC4)n3n2)c1,/,/,/,/,/,-7.5%

# Compound activity deposited in PubChem BioAssay by National Center for Advancing Translational Sciences (NCATS).
